# Assay outcomes as filed in PubChem.
# aSyn yeast inh – qHTS of alpha-syn Inhibitors; Yeast expressing alpha-synuclein, growth rescue, BacTiter-Glo, 24 h; Potency, µM (series often up to 46.1 µM), inactives show at the top dose growth rescue (activation), actives largely listed as activators; 370,000 compounds, 0.14% hits; AID 652106, 2013; further: % of control where 0% means no effect; nearly all actives have a fitted effect of over 65% in size
#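 Rescue of yeast growth: cells expressing toxic alpha-synuclein, induced in galactose at OD600 0.02, incubated with compound 24 h at 30 C. ATP luminescence quantified growth; inhibitors of toxicity appear as activators.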
# ClpP mod – qHTS Assay for Activators of ClpP | ATP-dependent Clp protease proteolytic subunit (Bacillus subtilis (strain 168)), P80244 | purified B. subtilis ClpP, FRET peptide cleavage, 20 min | Potency, µM (top dose mostly 57.5 µM), inactives show top-dose activity change, negative = active | 340,000 compounds, 1.9% hits; active means well fitted falling curve with a large enough effect; inconclusive means small, poorly fitted or top-dose-only effect; inactive means no such curve, though single readings can be large or run the other way; further: the source files actives as falling curves though it sought activators and does not explain the sign; nearly all actives have a fitted effect of over 65% in size
# Target sequence (P80244 whole entry, looked up): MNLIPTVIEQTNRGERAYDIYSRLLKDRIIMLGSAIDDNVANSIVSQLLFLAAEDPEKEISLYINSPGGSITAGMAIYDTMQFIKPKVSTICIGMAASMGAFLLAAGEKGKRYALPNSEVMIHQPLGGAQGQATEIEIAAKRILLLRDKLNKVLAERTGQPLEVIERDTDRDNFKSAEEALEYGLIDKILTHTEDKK
#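 FRET quenching reversal measured ClpP activation: 10 microg/mL B. subtilis ClpP at pH 8 with the FRET-FV decapeptide, read at 430 nm after 320 nm excitation. The 20-min minus 0-min signal was scaled between DMSO/no-enzyme wells and ADEP (5.8 microM final).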
# FUS yeast rescue – qHTS for Suppressors of FUS Proteinopathy: Primary screen using FUS-linked yeast assay. 390,000 compounds, 0.24% hits. AID 1347120, 2019. Potency, µM (series often up to 76.6 µM), most hits filed as activators. S. cerevisiae FUS-expressing, growth rescue, OD600, 24 h;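 further: plate controls were DMSO vehicle for no effect and reference control for full effect; nearly all actives have a fitted effect of over 55% in size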
#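 FUS-expressing yeast, raffinose-pregrown, induced in 2% galactose minimal medium at OD 0.005; compounds in a dilution series, 24hr at 30C. Growth restoration read as absorbance at 600 nm. CP55940 positive control, DMSO negative.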
# Abeta rescue – qHTS for compounds that reverse cellular toxicity of Amyloid beta (A-beta) peptide in yeast: Primary Screen; yeast expressing A-beta42, growth rescue, OD600, 48 h; response scale: 0% DMSO, 100% iron-clioquinol control; Potency, µM (top dose mostly 46.1 µM), most hits filed as activators; 410,000 compounds, 0.063% hits; AID 1347071, 2019; further: nearly all actives have a fitted effect of over 55% in size
#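 Growth rescue measured by 600 nm absorbance after 48 h yeast culture at 30 C with compound. Values normalized between DMSO and an equimolar ferric chloride plus clioquinol control.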
# TDP43 rescue – qHTS of TDP-43 Inhibitors; TDP-43 expressing yeast growth rescue, BacTiter-Glo, 24 h; Potency, µM (titrated, usually from 46.1 µM), inactives show at the top dose growth rescue (activation), usual class: activators; 410,000 compounds, 1.8% hits; further: % of control where 0% means no effect; nearly all actives have a fitted effect of over 50% in size
#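 Cell-based yeast growth screen: TDP-43 expression induced in galactose, inoculum OD600=0.02 after raffinose pregrowth to mid-log. Read-out BacTiter-Glo luminescence at 24 hr, 30 deg C; inhibition of toxicity seen as signal increase.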
# Mm-Cpn inhibitor – Inhibitors of TCP-1 ring complex (TRiC) of Methanococcus maripaludis (MmCpn): qHTS. Chaperonin Mm-Cpn (Methanococcus maripaludis). purified Mm-Cpn ATPase, ADP Transcreener TR-FRET. Potency, µM (top dose mostly 76.9 µM), inactives show top-dose activity, negative = inhibition, most hits filed as inhibitors. 330,000 compounds, 0.031% hits; further: on the % scale 0 is the no-effect control and ±100 the full control effect; nearly all actives have a fitted effect of over 80% in size
#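 Quantitative HTS used 25 nM Mm-CPN and 10 uM ATP in magnesium/KCl Tris buffer, pH 7.4, with 1 mM DTT. Hydrolysis ran 30 min at 37°C; ADP was read by HTRF.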
# * hit, by the source's call; i = inactive; ? = inconclusive; · = no result given; [ ] = another dose, or the depositor's remark. A selection: hits, their analogues and other compounds. The true share with any hit is near 3.6%. Unless noted, the call rests on the fitted dose curve; in most records, active means well fitted curve in the direction sought with a large enough effect; inconclusive means small, poorly fitted or top-dose-only effect, or another doubt; inactive means no such curve, though single readings can be large; an effect the other way counts as inactive or inconclusive. Potency means the concentration at half of the fitted maximal effect.
SMILES,aSyn yeast inh,ClpP mod,FUS yeast rescue,Abeta rescue,TDP43 rescue,Mm-Cpn inhibitor
c1ccc(-n2nc3c(ccc4cnnc43)[nH]2)cc1,-8%,11µM*,i,i,29%,-4%
Cc1ccccc1N1C(=O)C(Cl)=C(N2CCOCC2)C1=O,2%,-2%,i,i,8%,-1%
Fc1ccccc1C1CC(c2ccco2)=Nc2ccccc2S1 (stereo not given),22%,-1%,i,i,22µM*,-5%
CC(=O)N(C)c1ccc(NC(=S)Nc2ccccc2)cc1,-8%,-2%,·,i,-10%,0%
CC[N+](C)(C)c1ccc(/C=C/c2ccncc2)cc1,·,0%,·,·,·,·
CCOC(=O)c1sc2c(c1C)C(c1cccs1)C1=C(CCCC1=O)N2 (stereo not given),3%,4.5µM*,i,i,4%,-4%
CCc1ccccc1NC(=O)C1COc2ccccc2C1 (stereo not given),·,2%,i,i,2%,·
CCn1c2c(c(=O)n3ncc(C(=O)Nc4cc(Cl)ccc4OC)c13)CN(Cc1ccc(OC)cc1)CC2,·,32µM*,?,i,26%,·
CCCCn1c(SCC(=O)NCc2ccco2)nc2c(sc3ccccc32)c1=O,-9%,-20%,10µM*,i,0%,-14%
CC(=O)N1CCN(C2=NC(=O)N(c3ccc(Br)cc3)C(=O)C2)CC1,·,·,i,·,·,·
COc1cc2c(NC3CCN(C)CC3)nc(N3CCCN(C)CC3)nc2cc1OCCCCCCN(C)C,0%,4%,·,·,·,·
COc1ccc(-c2nc(C#N)c(NCc3cccnc3)o2)cc1OC,2%,28µM*,i,i,4%,-2%
CCCCN(C)C(=O)c1cc2cc3ccc(OC)cc3nc2o1,2%,4%,i,i,16µM*,0%
CC1CCc2nn(CC(=O)NCCC3=CCCCC3)cc2C1 (stereo not given),-2%,2%,i,?,18µM*,0%
COc1ccc(S[C@]2(C(=O)N3CCN(c4ncccn4)CC3)CC(=O)N[C@@H]2c2ccc(OC)cc2)cc1,·,·,i,·,·,·
COCCn1nnnc1C(c1cc2cc(C)ccc2[nH]c1=O)N1CCCCCC1 (stereo not given),3%,28µM*,i,i,-15%,-2%
Cc1ccc(SCC(=O)Nc2ccc3oc(-c4ccc(F)cc4)nc3c2)cc1,·,3.5µM*,i,i,24%,·
O=C1C=C(NCC2CCCO2)C2(CCCCC2)O1 (stereo not given),-8%,0%,i,i,-9%,0%
CCC(Sc1nc2ncccc2[nH]1)C(=O)Nc1cccc(OC)c1 (stereo not given),·,3%,i,i,20%,·
CCOc1ccc(N2CC(C(=O)Nc3ccc(S(=O)(=O)N4CCCC4)cc3)CC2=O)cc1 (stereo not given),1%,·,i,i,11%,-3%
CN1CCN(c2cc(-c3ccccc3)nc3cc(-c4ccc(F)cc4)nn23)CC1,-18%,22µM*,i,i,-16%,-1%
CCOc1ccccc1C1C(C(=O)N2CCCCC2)=C(C)Nc2nc3ccccc3n21 (stereo not given),·,-24%,i,i,12%,·
CCC(C)NC(=O)c1nn(-c2ccc(C)cc2)c(=O)n(C)c1=O (stereo not given),·,-2%,i,i,23%[9.22 µM],·
Cc1cc(C(=O)CSc2nc3ccccc3o2)c(C)n1C1CC1,8%,-2%,i,i,22µM*,0%
CCOC(=O)CSc1ccc(-c2nc3cc(C)c(C)cc3[nH]2)cn1,0%,32µM*,i,i,25%,-1%
